# Screens: PubChem, Paczesny and Yang Labs, IUPUI and University of Michigan
# ST2 inh = IL1RL1 inhibition. Q01638. AlphaLISA ST2-Fc/biotin-IL-33 interaction, 1 h. inhibition, % for hits at 17 µM. 78,000 tested, 2.3% active; in the data active = inhibition above about 30%
# Target sequence (Q01638 whole entry, looked up): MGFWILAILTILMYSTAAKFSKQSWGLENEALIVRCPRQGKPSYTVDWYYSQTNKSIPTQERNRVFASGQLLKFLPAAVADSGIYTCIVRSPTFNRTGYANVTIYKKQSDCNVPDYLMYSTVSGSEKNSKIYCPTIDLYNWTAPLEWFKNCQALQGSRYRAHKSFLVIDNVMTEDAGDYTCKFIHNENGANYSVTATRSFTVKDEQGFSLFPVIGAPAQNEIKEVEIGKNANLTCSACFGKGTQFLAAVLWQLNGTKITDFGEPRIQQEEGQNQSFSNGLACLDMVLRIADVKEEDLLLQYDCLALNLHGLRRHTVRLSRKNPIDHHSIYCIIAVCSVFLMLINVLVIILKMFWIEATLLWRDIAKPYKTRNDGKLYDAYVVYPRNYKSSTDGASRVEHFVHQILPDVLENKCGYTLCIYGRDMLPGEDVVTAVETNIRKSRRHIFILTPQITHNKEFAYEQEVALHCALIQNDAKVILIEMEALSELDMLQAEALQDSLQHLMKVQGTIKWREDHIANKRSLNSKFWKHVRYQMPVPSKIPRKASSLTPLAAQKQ
# Starred values were filed as active, the others as inactive; i = inactive; ! = a repeat was not active. Only a selection was taken, and hits are over-represented in it overall.
SMILES,ST2 inh
Cc1cccc(OCC(=O)Nc2ccc(N3CCCC3)cc2)c1C,66%*
COc1ccccc1/C=C/C1=NC(=C\c2ccccc2Cl)/C(=O)O1,i
Cc1ccc(-n2ncnc2-c2ccccc2C)cc1Cl,i
CC(=O)Oc1ccc2c(=O)c(-c3csc(-c4ccccc4)n3)coc2c1,i
COc1ccc(-n2nc(C)c([C@@H]3C=C[C@@H](NC(=S)Nc4ccccc4)C3)c2C)cc1,i
CCn1cc(C=C2C(=O)OC(C)(C(C)(C)C)OC2=O)c2ccccc21 (configuration not stated),44%*
O=C1c2cccc([N+](=O)[O-])c2C(=O)N1n1cnnc1,i
Cn1c(=O)n(C)c2cc(N=Cc3cc(Br)ccc3O)ccc21,31%*
O=C1c2ccccc2C(=O)C1C1=Nc2ccccc2NC(c2ccccc2)C1 (configuration not stated),31%*!
O=S(=O)(Nc1ccc(F)c(Cl)c1)c1cccnc1,i
COc1ccc(/C=c2/sc3nc(-c4ccc(Cl)cc4)nn3c2=O)c(OC)c1,i
CCO[C@H]1[C@H](NC(=O)CC)c2ccccc2C12CCN(C(=O)c1cc3ccccc3oc1=O)CC2,i
COc1ccc(CN2C[C@H](O)C[C@H]2c2nc(Cc3ccc(F)cc3Cl)no2)c2ccccc12,i
COc1ccc(-n2c(N)c(C#N)c3nc4ccccc4nc32)c(OC)c1,32%*
OCCn1c(-c2ccc(Cl)c(Cl)c2)csc1=Nc1ccccc1,48%*
COc1ccc(-n2ccnc2CN2CCC(C(=O)N3CCCC3)CC2)cc1,i
CC(=O)C1=C(c2ccccc2)C(=O)c2ccccc2C1=O,48%*
Cn1c(=O)[nH]c(=O)c2c1nc(CN1CCN(Cc3ccccc3)CC1)n2Cc1ccc(Cl)cc1,i
O=C(CCN1Cc2ncccc2C1=O)Nc1nccs1,i
O=C1OC(c2ccc(Oc3ccccc3)cc2)=C/C1=C\c1ccco1,54%*
CCn1ccnc1CN1CCN(c2ncnc3ccccc23)CC1,i
CCOc1ccc2c(C)c(Cc3ccccc3)c(=O)oc2c1,i
O=C(Nc1ccc2nc(-c3ccccn3)c(-c3ccccn3)nc2c1)N1CCOCC1,i
COc1ccc(Br)cc1/C=C1/SC(=N)N(c2ccc3c(c2)OCO3)C1=O,40%*
CC(C)=Cc1oc2c(Cl)cc(Cl)cc2c1N1CCOCC1,30%*
SMILES,ST2 inh
Cc1cccn2c(=O)c3cc(C(=O)NCc4cccnc4)c(=N)n(CCCn4ccnc4)c3nc12,i
COc1ccc(C(=O)Nc2nc3ccc(S(C)(=O)=O)cc3s2)c(OC)c1,i
Cc1cc(Br)c2c3c(c(N)c(=O)[nH]c13)-c1ccccc1C2=O,45%*
N=C1SCCN1CC(=O)c1ccc(Br)cc1,48%*!
Cc1cc(OCCNCCN)cc(C(C)C)c1,i
COc1ccc(CN2CCN(C3CSCCSC3)CC2CCO)c(F)c1 (configuration not stated),i
O=C(O)Cc1ccccc1[N+](=O)[O-],i
Cc1ccc(S(=O)(=O)NC2CCCC2)cc1,i
CC1=NN(c2cccc(F)c2)C(=O)/C1=C/c1ccc(N(C)C)cc1,i
CCCCN(Cc1ccccc1)S(=O)(=O)c1ccc2c(c1)CCC(=O)N2,i
O=c1/c(=C/c2cccc([N+](=O)[O-])c2)sc2n1CN(c1cccc(F)c1)CN=2,i
NC(=O)c1c(NC(=O)c2cc(-c3cccc(Cl)c3)on2)sc2c1CCCC2,i
O=C(O)c1ccc2c(c1)C1C=CCC1C(c1ccc(Br)cc1)N2 (configuration not stated),i
COc1cccc(NC(=O)O[C@@H]2CO[C@H]3[C@@H]2OC[C@@H]3Nc2nccc(-c3ccc(-c4ccccc4)cc3)n2)c1,i
COCC(NC(=O)c1ccccc1N1CCOCC1)c1ccnn1C (configuration not stated),i
CNC(=O)c1ccc(C)c([N+](=O)[O-])c1,i
CC(C)c1cc(C(=O)NCc2cccnc2N2CCc3ccccc3C2)n[nH]1,i
O=C1c2c(O)cc(O)cc2OC(c2ccc(O)c(O)c2)C1O (configuration not stated),i
NC(N)=NS(=O)(=O)c1ccc(N=Cc2cc(Br)cc(Br)c2O)cc1,i
N#CC1=C(N)Oc2cc(O)c(Cl)cc2C1c1ccccc1Cl (configuration not stated),i
COc1ccc(C(=O)N[C@@H]2CN(C(=O)NC3CCCCC3)CCC[C@H]2O)cc1,82%*
CC1=NN(c2ccc(Cl)c(C(=O)O)c2)C(=O)/C1=C\c1ccc(-c2cccc([N+](=O)[O-])c2)o1,i
c1cc2c(-c3ccc(CN4CCOCC4)cn3)cc(NC3CCCC3)nc2[nH]1,i
CN(C)C(=O)c1ccccc1-c1cccc(Cl)c1,i
O=C(Cn1nc(-c2ccccc2)ccc1=O)NCCN1CCC(Cc2ccccc2)CC1,i
SMILES,ST2 inh
C=CCOC(=O)C1=C(C)N=C2SCCC(=O)N2C1c1ccc(F)cc1 (configuration not stated),i
O=C(NCc1ccc(Cl)cc1)c1ccc2nc3ccc(Cl)cc3c(=O)n2c1,i
CCN(CC)S(=O)(=O)c1ccc(-c2csc(=Nc3ccc(F)cc3)n2CCCO)cc1,43%*
CC(C)NC(=O)CN1CCN(C(=O)c2ccc3nc(C4CCCCC4)oc3c2)CC1,i
COc1cc(CC(=O)O)c([N+](=O)[O-])cc1OC,i
COc1ccc(OC)c(NC(=O)c2cc3ccccc3o2)c1,i
COc1cccc(C(=O)Nc2ccc(C)c(OCc3cc(=O)n4cccc(C)c4n3)c2)c1,31%*
CCOc1cc(C2CC(=O)NC(SCc3cccc4ccccc34)=C2C#N)ccc1O (configuration not stated),i
CCCCC(CC)CNC(=O)c1ccc(Cn2c(=O)[nH]c3ccsc3c2=O)cc1 (configuration not stated),i
Cc1ccc2ccc(C(Nc3ccccn3)c3ccc(N(C)C)cc3)c(O)c2n1 (configuration not stated),41%*
COc1cccc(OC2CN(C(C)C(=O)Nc3nccs3)C2)c1 (configuration not stated),i
CC1CCCC(NC(=O)c2cc3cc4ccc(Cl)cc4nc3o2)C1C (configuration not stated),30%*
O=c1c2cnn(-c3ccccc3)c2ncn1Cc1cccnc1,i
O=C(Cn1nnc(-c2ccccc2)n1)Nc1ccccc1F,i
C=C(C)Cn1c(C(C)NC(=O)c2ccccc2)nc2ccccc21 (configuration not stated),i
Cc1n[nH]c(C)c1S(=O)(=O)N1CCCCC1,i
COc1cccc(N2CC(NC(=O)C3CCCCC3)CC2=O)c1 (configuration not stated),i
Cc1ccc(C)c(NC(=O)c2ccccc2Br)c1,i
O=[N+]([O-])c1cccc(-c2noc(-c3ccc(I)cc3)n2)c1,i
COc1ccc(/C=C2\C=C(c3ccc(Cl)cc3)OC2=O)c(C)c1,i
CCC(C(=O)Nc1cccc(C)n1)c1ccccc1 (configuration not stated),i
Cc1ccn2c(NC(=O)C(C)(C)C)c(-c3ccccc3)nc2c1,i
CCCN(CCC)CCCNC(=O)c1cc2cc3ccc(OC)cc3nc2o1,i
